Screening data from PubChem BioAssay.
Giardia FBPA inh: qHTS Assay for Inhibitors of Fructose-1,6-bisphosphate Aldolase from Giardia Lamblia. actives 0.71% (n = 290,000). purified Giardia FBPA. A8B2U2. AID 2451, 2010. Potency, µM (titrated, usually from 59.6 µM), for inactives: top-dose activity, negative = inhibition, most hits filed as inhibitors; active = well fitted curve in the direction sought with a large enough effect; inconclusive = small, poorly fitted or top-dose-only effect, or another doubt; inactive = no such curve, though single readings can be large; an effect the other way counts as inactive or inconclusive; also: potency is read from the fitted curve at half-maximal effect; % is scaled to controls: 0 for no effect and ±100 for the full control effect; nearly all actives have a fitted effect of over 55% in size
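40 nM FBPA preincubated 10 min at RT with compound (up to 57.5 uM final), then substrate plus GAPDH/TPI/NAD/arsenate coupling and diaphorase/resazurin added. Fluorescence read after 20 min at RT, 525/598 nm.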
NS1 function inh: qHTS Assay for Inhibitors of Influenza NS1 Protein Function. Potency, µM (series often up to 46.1 µM), without a hit: top-dose activity, positive = more growth. actives 0.4% (n = 270,000). AID 2326, 2010; also: potency is read from the fitted curve at half-maximal effect; actives are rising curves; nearly all actives have a fitted effect of over 50% in size
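A cell-based growth assay was used: compounds that relieve NS1-induced slow growth of budding yeast raise OD600. Assay medium was yeast nitrogen base with ammonium sulphate and -URA supplement, pH 6.0, with 2% galactose.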
Shiga toxin inh: A qHTS for Small Molecule Inhibitors of Shiga Toxin. AID 2315, 2010. inhibition, % at 38.7 µM. Vero cells, Shiga toxin protein synthesis inhibition reporter. actives 9.2% (n = 290,000); in the data active = inhibition mostly above about 28%, no sharp cut-off; inactive = mostly below about 43%; also: 0% is about no effect
CHX counter: Cycloheximide Counterscreen for Small Molecule Inhibitors of Shiga Toxin | cell reporter, cycloheximide protein synthesis inhibition counterscreen | max response, % | actives 12% (n = 300,000); in the data active = max response mostly above about 13%, no sharp cut-off; inactive = mostly below about 14%; also: read at 38.3 µM for the half of the compounds with a filed dose; 0% is about no effect
LmPK inhibitor: qHTS Assay for Inhibitors of Leishmania Mexicana Pyruvate Kinase (LmPK). purified LmPK, Kinase-Glo ATP luminescence, 1 h. Potency, µM (titrated, usually from 57.5 µM), inactives show at the top dose activity change, negative = inhibition, most hits filed as inhibitors. actives 0.37% (n = 290,000); active = well fitted curve in the direction sought with a large enough effect; inconclusive = small, poorly fitted or top-dose-only effect, or another doubt; inactive = no such curve, though single readings can be large; an effect the other way counts as inactive or inconclusive; also: potency is read from the fitted curve at half-maximal effect; % is scaled to controls: 0 for no effect and ±100 for the full control effect
Target sequence (Q27686 whole entry, looked up): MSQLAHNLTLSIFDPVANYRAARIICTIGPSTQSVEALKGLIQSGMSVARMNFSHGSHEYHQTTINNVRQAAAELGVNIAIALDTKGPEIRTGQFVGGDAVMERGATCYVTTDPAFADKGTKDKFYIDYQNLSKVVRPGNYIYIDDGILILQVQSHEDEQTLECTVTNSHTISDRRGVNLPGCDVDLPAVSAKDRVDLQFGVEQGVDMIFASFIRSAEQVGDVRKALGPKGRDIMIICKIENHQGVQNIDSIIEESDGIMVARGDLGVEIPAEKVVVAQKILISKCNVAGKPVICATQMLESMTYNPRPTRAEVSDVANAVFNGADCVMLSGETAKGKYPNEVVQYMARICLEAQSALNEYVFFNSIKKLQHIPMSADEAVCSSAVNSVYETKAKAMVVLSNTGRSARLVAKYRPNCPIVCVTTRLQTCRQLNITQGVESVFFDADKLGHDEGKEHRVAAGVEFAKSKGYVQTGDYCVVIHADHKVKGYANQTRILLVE
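Purified LmPK (0.1 nM) converted ADP (0.1 mM) to ATP with PEP (0.5 mM) in imidazole buffer pH 7.2 with KCl and MgCl2, 1 h at room temperature. ATP was read by Kinase-Glo luminescence; data normalized to uninhibited and no-enzyme controls.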
NS1 inh valid: Assay for Inhibitors of Influenza NS1 Protein Function: Hit Validation; shares compounds with NS1 function inh; influenza NS1 function cell assay, 15-point titration; 1,400 tested, under 10 active; activity change, negative = inhibition, % at 32.9 µM; also: 0% is about no effect
Flu PR8 replic: Assay for Inhibitors of Influenza NS1 Protein Function: Influenza virus replication assay in MDCK cells infected with virus A/PR/8/34 | actives 30% (n = 95) | virus titer (log TCID50), log10 TCID50 at 5 µM | AID 504647, 2011 | shares compounds with NS1 function inh | MDCK infected influenza A/PR/8/34, virus titer TCID50; stronger effect = lower value; call rule not given here
* = called active by the depositor; ? = inconclusive; / = not tested or not shown; [ ] = dose if it differs, or a comment. A selection: hits, their analogues and other compounds. The true share with any hit is near 14%. Unless noted, calls follow the shape of the full dose curve.

SMILES | Giardia FBPA inh | NS1 function inh | Shiga toxin inh | CHX counter | LmPK inhibitor | NS1 inh valid | others
Cc1cc(C(=O)C(=O)O)c(C)n1-c1ccc(Cl)cc1 | ? | -1% | -8 | -3 | -4% | /
Cc1cccc(NC(=S)N=Nc2c(O)n(C)c3ccc(S(=O)(=O)N4CCOCC4)cc23)c1 | -1% | ? | -7 | 0 | 3% | 2
CN(C)c1ccc(/C=N\NC(=O)c2ccc(Cn3cc(Cl)cn3)cc2)cc1 | 4% | -25% | -4 | -2 | 1% | /
CN(C(=O)COC(=O)CCc1c[nH]c2ccccc12)C(c1ccccc1)c1ccccc1 | 0% | 8.9µM* | 8 | 10 | 6% | -14
COc1ccccc1S(=O)(=O)N1CCN(S(=O)(=O)c2ccccc2C#N)CC1 | -3% | 4% | -5 | -2 | -4% | /
O=C(NCCc1ccccc1)C(=O)NCC1OCCN1S(=O)(=O)c1ccc(F)cc1 (centres undefined) | 6% | 4% | 11 | 0 | -3% | /
O=C1NC(=O)C2(Cc3ccccc3N3CCCC32)C(=O)N1c1ccc(Cl)cc1 (centres undefined) | -23% | 11µM* | -9 | -3 | 4% | 16
COCCN1Cc2cccc(C(=O)Nc3c(C)cc(C)cc3C)c2C1=O | 5% | -40% | 2 | 0 | -2% | /
O=c1cc(O)n(-c2ccccc2F)c(=S)[nH]1 | -3% | 3.2µM* | 22 | 2 | -2% | 21
O=C1c2ccccc2C(=O)c2ccccc21 | 4% | / | / | / | / | /
COc1cc(N2CCOCC2)ncn1 | 4% | -4% | -3 | -2 | -6% | /
O=C(c1cccc(N2C(=O)C3C4C=CC(C4)C3C2=O)c1)N1CCN(c2ccccc2F)CC1 (centres undefined) | / | 1% | -4 | -3 | 1% | /
CN(C)c1ccc(C(=O)OCC(=O)N2CCOCC2)cc1 | 6% | ? | 39 | 23* | -8% | 3
CN(C)C[C@H]1CCC2=C(C1=O)C(c1ccc(Cl)c(Cl)c1)C1=C(CC[C@H](CN(C)C)C1=O)O2 | / | -11% | / | / | / | /
CCNC(=S)NCc1ccc2[nH]c(C)cc2c1 | 1% | 11µM* | -4 | 3 | -1% | 20
OCC1OC(C#Cc2ccccc2)C=CC1O (centres undefined) | -1%[12.9 µM] | / | / | / | / | /
CC(=O)Nc1ccc(S(=O)(=O)N2CCN(Cc3cccs3)CC2)cc1 | ? | 0% | 2 | -2 | 0% | /
COc1ccc(N=C2S/C(=C\c3ccco3)C(=O)N2CC(C)C)cc1 | -3% | 7% | 19 | -6 | 3% | /
Cc1cc(C)c(OCCN2C(=O)NC(C)(C)C2=O)c(Cl)c1 | -2% | ? | 19 | 18 | 2% | -32
O=[N+]([O-])c1ccccc1NCc1c(O)ccc2ccccc12 | ? | 8.9µM* | 8 | 2 | 6% | 8
CCC(C)N(C(=O)COC(=O)c1[nH]c(C)c(C(C)=O)c1C)C1CCS(=O)(=O)C1 (centres undefined) | 1% | 3.2µM* | -22 | -5 | 6% | 1
CSCC[C@H](N)C(=O)NC[C@H]1CC[C@H](C(=O)N[C@@H](Cc2ccccc2)C(=O)O)CC1 | -13% | 8% | -9 | -2 | -7% | /
CCOc1ccc(CCNC(=O)C2CCCN(S(=O)(=O)c3c(C)n[nH]c3C)C2)cc1OCC (centres undefined) | -4% | 2.5µM* | -3 | 6 | 2% | -27
CCOc1ccc(C2N(c3ccc(Cl)cc3)C(=O)C3CCCN32)cc1OC (centres undefined) | 0% | 7.9µM* | -20 | -2 | -3% | 36
O=C(CS(=O)c1ccc(Br)cc1)N1CCOCC1 (centres undefined) | ? | -2% | -8 | -1 | -1% | /
SMILES | Giardia FBPA inh | NS1 function inh | Shiga toxin inh | CHX counter | LmPK inhibitor | NS1 inh valid | others
CON(C)c1nc(Oc2ccc(=O)[nH]n2)nc(N(C)C)n1 | -14% | ? | 4 | -2 | -7% | 26
Cn1c(=O)[nH]c(=O)c2c1nc(N1CCCCC1)n2CC(O)COc1ccc([N+](=O)[O-])cc1 (centres undefined) | -1% | 1% | 45 | -2 | 0% | /
Cc1ccc(CN(C(=O)c2ccccc2[N+](=O)[O-])C2CCS(=O)(=O)C2)o1 (centres undefined) | / | -8% | -6 | -3 | -1% | /
Cc1cc2cc(CNC(=S)Nc3ccc(OC(F)(F)F)cc3)ccc2[nH]1 | -9% | ? | -11 | -4 | 3% | 16
Cc1ccc(C(=O)N/N=C/c2cc(C)n(-c3ccc(Br)cc3)c2C)cc1[N+](=O)[O-] | / | 10µM* | 22 | 9 | 8% | -19 | Flu PR8 replic=8.3
C=CCNC(=O)COc1ccccc1C#N | 7% | 0% | 37 | 9 | -5% | /
C#CCn1c(=NC(=O)c2ccc(S(=O)(=O)N3CCCc4ccccc43)cc2)sc2cc(S(N)(=O)=O)ccc21 | 1% | 11µM* | -2 | 0 | 2% | 18
C=CCn1c(SCC(=O)N(CC)CC)nc(O)cc1=O | 0% | 2.5µM* | -21 | -2 | -1% | 1
CCOc1ccc(N2CC(C(=O)NCCc3c[nH]c4ccc(C)cc34)CC2=O)cc1 (centres undefined) | -14% | 12% | -5 | -6 | 5% | /
CCOc1ccc(/C(O)=C2/C(=O)C(=O)N(c3ncccn3)C2c2ccccc2)cc1 (centres undefined) | 29% | 2µM* | 58* | 66* | -1% | -12
CC(C)[C@@]1(NC(=O)[C@@H]2C[C@@H]3c4cccc5[nH]cc(c45)C[C@H]3N(C)C2)O[C@@]2(O)C3CCCN3C(=O)[C@H](Cc3ccccc3)N2C1=O (some centres undefined) | -8% | 5.6µM* | / | / | / | ?
CS(=O)(=O)N1CCc2cc(-c3csc(NC(=O)Cc4cccs4)n3)ccc21 | -9% | 11µM* | 16 | 9 | -8% | 19
CCCC(C)NC(=O)c1ccc2[nH]c3c(c2c1)CC(C)CC3 (centres undefined) | -22% | 11µM* | 49 | 28* | 0% | 1
N#Cc1c(N)nc2c(c1N)CC(CO)O2 (centres undefined) | 1% | 3% | -19 | 7 | -1% | /
CCOc1ccc(NC(=S)NC(=O)/C=C/c2ccc(Br)cc2)c([N+](=O)[O-])c1 | -3% | -3% | -3 | -2 | 6% | /
Cc1[nH]n(-c2ccc(S(=O)(=O)O)cc2)c(=O)c1N=Nc1ccccc1 | / | -3% | / | / | / | /
Cc1cc(C(=O)CN(Cc2ccc(F)cc2)S(=O)(=O)c2ccc3c(c2)OCCO3)c(C)n1C | 6% | 11µM* | 21 | 1 | 1% | -16
O=C(O)CC/C(=C\c1cccc(NC(=O)c2ccccc2Cl)c1)c1nc2ccccc2s1 | 16% | ? | 9 | 8 | 0% | -20
